Numbering of substitutions follows the chain as printed. In all, about 24,000 sequences were measured (“enrichment r”: median about 0.99, highest 2% from about 3.7 on). The full list was thinned out, with the highest values kept by preference.
T1: UNK ZnF1-3 (human, UniProt Q9C0B0 31-174)
T1 sequence: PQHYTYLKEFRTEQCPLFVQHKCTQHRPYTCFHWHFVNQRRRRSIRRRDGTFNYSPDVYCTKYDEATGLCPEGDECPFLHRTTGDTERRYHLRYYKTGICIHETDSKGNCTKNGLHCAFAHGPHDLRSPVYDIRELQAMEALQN

B1: chr6:83878822:83878823:+_ENSMUSG00000030016_ENSMUST00000032088|mus_hu|FALSE|FALSE (ssRNA)
RNA: GGGAGUUCUACAGUCCGACGAUCCUCCUCGAGGAUUAAACCUGGGUCUCGACAUGGCUAUUUUCAAGAAAGCCUGAUUUAAUAAAGUAUAAGGUGGUGUUGAACCAUGUGAGGCAACGGCAUUCAGCUGCUGAAGCGCCAACUCAACAGAGGAUUGAGCAUCA
B2: chr12:67691335:67691336:+_ENSG00000111530_ENST00000540319|hu_mus|motif|central (ssRNA)
RNA: GGGAGUUCUACAGUCCGACGAUCCAUGGAGUCAUUUUUGGACAACUCUGACAACAGAUGUUCAAUAAGGUCUACAAAAACGGUAUUUCCGCAGCUCAUAACUAGGUGGCCAAGAGCAAUAAUUGUUCUUUUCCUCACUGCAAGCAACAGAGGAUUGAGCAUCA
B3: chr15:75216061:75216062:-_ENSG00000178741_ENST00000564811|perfect_dup|motif|central (ssRNA)
RNA: GGGAGUUCUACAGUCCGACGAUCUUUGUCAAGGCCCAGUUCCUCCGGAGUGGAGAUUCCCAGUUCAUUUAAAGUUGGUCGGAGUUCCUGGAUGACAUAGGGGUAGAUUUCCUUAUGAGGUCCUGCUUUGUCCUUAACAACCUCCAACAGAGGAUUGAGCAUCA
B4: chrX:98838459:98838460:+_ENSMUSG00000034160_ENSMUST00000044475|mus_mus|FALSE|FALSE (ssRNA)
RNA: GGGAGUUCUACAGUCCGACGAUCUCCCAAAUUCGAAUAGGCUUCUGCUAGAAGGGGAUUCUGUUUAAUUGCCAAGGUGCUAAAAUGAGCAGAUCUGUCCAGCCUUCGACACUGGAAGUGUAUAGAUGAAAGUAAUAAAAGAACCAACAGAGGAUUGAGCAUCA
B5: 109710003_109710123_2987_3pUTR_ENSMUSG00000031924_ENSMUST00000034400|mouse|control|control (ssRNA)
RNA: GGGAGUUCUACAGUCCGACGAUCUUCUGCCUCCCAAGUGCUGGGAUUAAAGAUUUAAAAAAAAAAAAGCAUCCUUUUUAUAUAAUAUAAAAUGACAUUACAUUAUCAGUAGUUCAAAAGAAGCCCUGGGUAUUGACGGAUUUCCAACAGAGGAUUGAGCAUCA
B6: chr4:6323411:6323412:-_ENSMUSG00000028245_ENSMUST00000029910|mus_hu|FALSE|FALSE (ssRNA)
RNA: GGGAGUUCUACAGUCCGACGAUCAGAAAAAUAUUUUUAAUGUAGAAAAGAUGAAUAGCUGUAAUGAAAUACAAACCGUUCCUAUACACAGUAAACUUACUAAGAACUGCUAAUCCUUCUCCAGGUUCUUAGAAUCUGGGUACACAACAGAGGAUUGAGCAUCA
B7: chr12:16048344:16048345:+_ENSG00000023734_ENST00000419869|hu_hu|hu_hu_hu_mus_True|8_18 (ssRNA)
RNA: GGGAGUUCUACAGUCCGACGAUCAGAUCGUCCAUAAGUAAUAACCAAAAUCUCUCCUUCAGGAAUAUACUCCAUGCUGCUAACAGACAUAUUAAAAUUCAGAGAUUUCACUUCUGUCAUAGUAGCAUGAUCCCAAAGCCGAACCAACAGAGGAUUGAGCAUCA
B8: chr12:42180722:42180723:-_ENSMUSG00000036295_ENSMUST00000043884|mus_hu|mus_mus_mus_hu_True|58_108 (ssRNA)
RNA: GGGAGUUCUACAGUCCGACGAUCCUGUAGGAGCAGAAUCUGUGUGUUAGCUGGCAAUCUGGCUGGGAAAGUUAAAAGCCCUAAAUCAUUACAAUCCACUGUAGAUGCUUCCAUAUAAAUGGAUCUGGGUGUAAACCAAGGCCUCAACAGAGGAUUGAGCAUCA
B9: chr16:94690093:94690094:+_ENSMUSG00000040785_ENSMUST00000117648|mus_mus|FALSE|FALSE (ssRNA)
RNA: GGGAGUUCUACAGUCCGACGAUCUGGGACUCCUGUGAGCAGACAGCAUCUUCCCAGGGUAAAAAAAAAAAAUAGCCAAUACUAAUUUAAAAAGUAUUUUAUAAUUGAUUACCAAAAUGUAGAUUAAUUGAAUCAUAAGCACUUCAACAGAGGAUUGAGCAUCA
B10: chr12:16048344:16048345:+_ENSG00000023734_ENST00000419869|hu_hu|hu_hu_hu_mus_True|18_78 (ssRNA)
RNA: B7 RNA with U57C, A135G
B11: chr16:94690093:94690094:+_ENSMUSG00000040785_ENSMUST00000117648|mus_mus|motif|central (ssRNA)
RNA: B9 RNA with U82G, A83G
B12: chr7:125984895:125984896:+_ENSMUSG00000030982_ENSMUST00000106553|mus_mus|motif|central (ssRNA)
RNA: GGGAGUUCUACAGUCCGACGAUCGUAGAAGGCAAGAGCUUAAAACCAAUCUGUAUAAAAGUAAAAAUAACAAAAACUUCGGAAUUCCAGGAAGAGUUAAUGGCAGCCAAGCAGAUCUUCCAGGAUGUGGCACUGGGACUCCCGCAACAGAGGAUUGAGCAUCA

molecular target: T1, UNK ZnF1-3; test: nsRBNS (natural sequence RNA bind-n-seq); RBNS binding buffer (assumed for nsRBNS): 25 mM Tris pH 7.5, 150 mM KCl, 3 mM MgCl2, 0.01% Triton X-100, 500 ug/ml BSA, 20 U/ml SUPERase-In, 4 C; UNK is unkempt and MSI1 is Musashi-1; names of the RNAs are library labels; protein concentration not given here; high values mean tight binding

Binder	binding signal [enrichment R]
B1	1.46
B2	0.704
B3	0.656
B4	1.64
B5	2.62
B6	1.02
B7	0.71
B8	1.07
B9	7.05
B10	0.91
B11	4.87
B12	3.93

— PMC12136788
